Bioassay records (PubChem)
A selection: hits, their analogues and other compounds. The true share with any hit is near 9%.
ALDH1A1 inh = qHTS Assay for Inhibitors of Aldehyde Dehydrogenase 1 (ALDH1A1); Purified ALDH1A1, NADH fluorescence, propionaldehyde substrate; Potency, µM (titrated, usually from 75.3 µM), for the others: top-dose activity, negative = inhibition, actives largely listed as inhibitors; Aldehyde dehydrogenase 1A1 (Homo sapiens), P00352; AID 1030, 2008; actives 7.3% (n = 220,000); active = well fitted inhibition curve with a large enough effect, not every such curve was filed as active; inconclusive = small, poorly fitted or top-dose-only effect, or another doubt; inactive = no such curve, though single readings can be large or run the other way;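 also: plate controls were no enzyme wells and a reference inhibitor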
HPGD block = qHTS Assay for Inhibitors of HPGD (15-Hydroxyprostaglandin Dehydrogenase); 15-hydroxyprostaglandin dehydrogenase [NAD(+)] (Homo sapiens), P15428; purified HPGD, NADH fluorescence kinetic, PGE2 substrate; Potency, µM, for inactives: at the top dose activity change, negative = inhibition, usual class: inhibitors; actives 4.3% (n = 150,000); active = well fitted inhibition curve with a large enough effect, not every such curve was filed as active; inconclusive = small, poorly fitted or top-dose-only effect, or another doubt; inactive = no such curve, though single readings can be large or run the other way; also: % is scaled to controls: 0 for no effect and ±100 for the full control effect
Target sequence (P15428 whole entry, looked up): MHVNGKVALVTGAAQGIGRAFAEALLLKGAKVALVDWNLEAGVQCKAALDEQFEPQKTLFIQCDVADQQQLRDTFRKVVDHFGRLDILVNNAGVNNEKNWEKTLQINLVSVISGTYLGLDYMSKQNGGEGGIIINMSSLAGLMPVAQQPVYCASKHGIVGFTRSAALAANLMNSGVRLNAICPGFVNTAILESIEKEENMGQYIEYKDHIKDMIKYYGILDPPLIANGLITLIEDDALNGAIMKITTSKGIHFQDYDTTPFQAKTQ
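20 nM HPGD preincubated 15 min at room temperature with compound in 50 mM Tris-HCl pH 8, 0.01% Tween 20. Started with 1 mM NAD+ and 30 uM prostaglandin E2; NADH fluorescence (360/450 nm) read 5 times over 30-s intervals, last minus first.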
HTT aggregate = qHTS Multiplex Assay to Identify Dual Action Probes in a Cell Model of Huntington: Aggregate Formation (GFP) | PC12 HttQ103-GFP aggregates, Acumen cytometry, 40 h | Potency, µM (top dose mostly 46.1 µM), without a hit: at the top dose activity change, negative = inhibition, actives largely listed as inhibitors | actives 1.1% (n = 220,000) | AID 1688, 2009; also: % is scaled to controls: 0 for no effect and ±100 for the full control effect; nearly all actives have a fitted effect of over 60% in size
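Using laser scanning cytometry, GFP-positive aggregates were counted after lysis of PC12 cells induced with 100 nM tebufenozide to express HTT exon 1 Q103–GFP. Compounds were tested in titration.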
KinaseGlo FLuc = Counterscreen for Luciferase (Kinase-Glo TM) Inhibition; Luciferin 4-monooxygenase (Photuris pensylvanica), Q27757; Kinase-Glo luciferase, ATP luminescence, 8 min; Potency, µM (titrated, usually from 38.3 µM), for the others: at the highest dose activity change, negative = inhibition, hits mostly inhibitors; actives 0.28% (n = 200,000); also: % is scaled to controls: 0 for no effect and ±100 for the full control effect; nearly all actives have a fitted effect of over 60% in size
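Light output from Kinase-Glo luciferase with luciferin and 10 uM ATP in 50 mM imidazole pH 7.2, KCl, MgCl2, Tween 20, BSA; compound pin-delivered, 8-min ambient incubation, then luminescence read.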
HTT ATP protect = qHTS Multiplex Assay to Identify Dual Action Probes in a Cell Model of Huntington: Cytoprotection (ATP); PC12 HTT-Q103 induced, cytoprotection, ATP luminescence, 40 h; Potency, µM (titrated, usually from 56.4 µM), for the others: cytoprotection (ATP increase), actives largely listed as activators; actives 0.14% (n = 230,000); also: % of control where 0% means no effect; nearly all actives have a fitted effect of over 45% in size
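PC12 cells stably carrying ecdysone-inducible Htt exon 1 (Q103)–GFP were induced with 100 nM tebufenozide (final) alongside library compounds in a dose series. Cytoprotection was scored as retained ATP by ATPlite luminescence.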
Lamin A splicing = qHTS Assay for Modulators of Lamin A Splicing | actives 0.01% (n = 200,000) | HeLa LMNA splicing GFP/RFP minigene ratio, 48 h | Potency, µM (series often up to 46.1 µM), for the others: top-dose ratio change, negative = inhibition, hits mostly inhibitors; active = well fitted inhibition curve with a large enough effect in the signal ratio, with a control signal flat, not every such curve was filed as active; inconclusive = small, poorly fitted or top-dose-only effect, or effect the other way, or a change in a side signal; the % refers to the signal ratio; also: % is scaled to controls: 0 for no effect and ±100 for the full control effect
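Read-out is the ratio of GFP to DsRed2 object intensity, acquired by 488 nm laser-scanning cytometry on HeLa lamin A-EGFP minigene reporter cells. Compound incubation 48 hrs at 37 °C in Opti-MEM with 2% FBS; DMSO 0.5% final.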
Active calls of the source: *; ? = inconclusive; / = no result shown; [ ] = dose if it differs, or a comment. Unless noted, calls follow the shape of the dose curve; as a rule, active = well fitted curve in the direction sought with a large enough effect; inconclusive = small, poorly fitted or top-dose-only effect, or another doubt; inactive = no such curve, though single readings can be large; an effect the other way counts as inactive or inconclusive. Potency is read from the fitted curve at half-maximal effect.

SMILES	ALDH1A1 inh	HPGD block	HTT aggregate	KinaseGlo FLuc	HTT ATP protect	Lamin A splicing
COc1ccc(NC(=O)CN(C)C2CCCCC2)cc1Cl	2%	/	13%[9.22 µM]	/	22%[10 µM]	/
Cc1ccc(C(=O)N2CCN(c3ccc(NC(=S)NC(=O)c4cccs4)cc3)CC2)cc1	14µM*	/	14%[9.22 µM]	-1%	10%[10 µM]	?
CN(C)S(=O)(=O)c1cccc(-c2nn(-c3ccccc3)cc2/C=C2\SC(=S)NC2=O)c1	0%	16µM*	?	-2%	7%[10 µM]	?
O=C(c1cccnc1)N1CCc2ccccc2C1	2%	32µM*	1%	4%	14%	5%
O=C(COc1ccc(Cl)cc1)OCC(=O)N1CCCc2ccccc21	10%	-3%	-8%	2%	34%[10 µM]	-5%
CCOC(=O)C1(O)Oc2cc(OC)cc(OC)c2C(=O)C1c1ccccc1 (centres undefined)	?	-18%	/	-3%	/	-12%
CCOC(=O)C1(Cc2cccc(F)c2)CCN(CC2CC2)CC1	-1%	/	-5%[9.22 µM]	1%	0%[10 µM]	/
CC(C)(C)c1nnc2sc(SCC(=O)c3ccc(Cl)cc3)nn2c1=O	4.5µM*	28µM*	?	0%	-42%	?
CCCCCCn1c(SCC(=O)OC)nc2c1c(=O)[nH]c(=O)n2C	3.5µM*	7.9µM*	9%	0%	-16%[10 µM]	-3%
CN1/C(=C/C2CC(=O)N(c3ccc([N+](=O)[O-])cc3)C2=O)C(C)(C)c2ccccc21 (centres undefined)	11µM*	-20%	3%	-1%	-23%	15%
O=C(CCBr)N1CCN(C(=O)CCBr)CC1	0.89µM*	?	12%	-5%	1%	?
O=C(c1ccco1)N1CCC2(CCCN(c3ccncc3)C2)CC1	3.5µM*	-2%	/	-1%	-23%	/
O=C(Cn1cncn1)NCc1ccc(Cl)cc1	-3%	-3%	-3%	-2%	-8%[10 µM]	-1%
O=C(CCC(=O)Nc1ccc(F)cc1)N/N=C/c1ccccc1O	1%	/	?	1%	-41%	?
NC(=S)N/N=C/c1ccccc1	6%	-14%	25%	2%	7%[10 µM]	-17%
CC(=O)/C=C/n1c(=S)oc2ccccc21	7.9µM*	-21%	7.1µM*	-6%	-96%[10 µM]	?
N#C/C(=C/c1ccccc1[N+](=O)[O-])c1nnc2n1CCCCC2	22µM*	2.5µM*	-9%	2%	2%[1.9 µM]	-14%
CCN(CC)c1ccc(S(=O)(=O)N(CC)CC)cc1NC(=O)C1CCCC1	2%	/	?	-3%	-8%	10%[46 µM]
Cc1ccc(CCNC(=O)CN(C)S(=O)(=O)c2ccc3c(c2)c(=O)n(C)c(=O)n3C)cc1	13µM*	-15%	-1%	4%	-6%	-2%
CC(C)(C)c1ccc(S(=O)(=O)/C=C/C#N)cc1	0.11µM*	10µM*	/	-3%	/	?
Cc1occc1C(=O)NNC(=O)c1nn(C)c(=O)c2ccccc12	-3%	/	-11%	-4%	11%	/
Cc1ccc(C(=O)NC(=S)NCC2CCCO2)cc1Br (centres undefined)	8.9µM*	-11%	-4%	0%	/	?
Cc1c(C#N)c(NC(=O)CCl)n(Cc2ccccc2)c1C	-7%	/	4µM*	8%	-58%	/
O=C(CSc1cccc2cccnc12)Nc1cccc(S(=O)(=O)N2CCOCC2)c1	?	/	30%	-1%	0%[10 µM]	-24%[46 µM]
N#CCC(=O)N1CC2(CC(c3cccc(NC(=O)COc4ccc(Cl)cc4)c3)=NO2)C[C@@H]1C(N)=O (some centres undefined)	/	/	-34%[9.22 µM]	/	5%[10 µM]	/
CC1(C)CC(=O)C(C=NC2CCCCC2)=C(O)C1	-6%	-12%	-11%	-3%	-7%	-4%
